From PubChem BioAssay AID1851 (National Center for Advancing Translational Sciences (NCATS), 2009)
The campaign covered roughly 16,000 compounds. About 5,700 (36%) were called active. Roughly 24% stayed inconclusive and do not appear here. This is one part of the list. Unmarked numbers belong to inactive results. Calls come from the whole dose curve; as a rule, active = well fitted curve in the direction sought with a large enough effect; inconclusive = small, poorly fitted or top-dose-only effect, or effect the other way; inactive = no such curve, though single readings can be large or run the other way.

These compounds were tested against Cytochrome P450 1A2 (Homo sapiens) (UniProt P05177) (assay: Cytochrome panel assay with activity outcomes). Conditions: recombinant CYP, pro-luciferin dealkylation, luminescence, p450-cyp1a2; series mostly up to 57.1 µM; activity, negative = inhibition: at the top concentration.
% is set by controls: 0 for no effect and ±100 for the full control effect.

Cytochrome P450 1A2 (Homo sapiens), sequence (P05177 whole entry, looked up): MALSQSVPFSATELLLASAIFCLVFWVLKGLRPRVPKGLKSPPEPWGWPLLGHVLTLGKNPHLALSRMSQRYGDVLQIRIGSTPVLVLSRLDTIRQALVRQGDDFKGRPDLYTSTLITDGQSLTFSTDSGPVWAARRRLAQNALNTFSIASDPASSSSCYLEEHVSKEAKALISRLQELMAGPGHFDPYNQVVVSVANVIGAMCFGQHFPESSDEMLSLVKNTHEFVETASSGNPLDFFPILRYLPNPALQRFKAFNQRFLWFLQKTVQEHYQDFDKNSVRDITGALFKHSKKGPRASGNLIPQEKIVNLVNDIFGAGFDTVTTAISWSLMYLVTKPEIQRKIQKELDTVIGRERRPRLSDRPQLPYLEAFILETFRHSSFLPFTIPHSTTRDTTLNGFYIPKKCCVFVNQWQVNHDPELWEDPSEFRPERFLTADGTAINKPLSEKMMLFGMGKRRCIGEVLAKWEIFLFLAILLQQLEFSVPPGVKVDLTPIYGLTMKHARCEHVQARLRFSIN

SMILES	activity, negative = inhibition	AC50
O=C1NC(=O)N(CCNc2ncc(C(F)(F)F)cc2Cl)C(=O)C1/C=N/OCc1c(F)cccc1Cl (stereo not drawn)	-2.55%	
CC(C)NP(=O)(NC(C)C)OP(=O)(NC(C)C)NC(C)C	5.14%	
NC(=NCCc1ccc(I)cc1)SCCCc1cnc[nH]1		15.8 µM (active)
C[C@]12CC[C@H](O)CC1=CC[C@@H]1[C@H]2CC[C@]2(C)C(=O)CC[C@H]12	-11.6%	
CC(NCc1ccc(Cl)cc1)C(O)c1ccccc1 (stereo not drawn)		14.1 µM (active)
CC[C@H](C)C(=O)O[C@@H]1[C@H](O)[C@@H]2[C@H](CN3C[C@@H](C)CC[C@@H]3[C@@]2(C)O)[C@@H]2C[C@@]34O[C@@]5(O)[C@@H](OC(=O)[C@](C)(O)CC)CC[C@@]3(C)[C@H]5[C@H](OC(C)=O)[C@@H](OC(C)=O)[C@H]4[C@]12O	-4.04% [at 25.6 µM]	
O=P(c1ccccc1)(c1ccccc1)N1CC2(CC2)CC(O)(c2ccccc2)C1 (stereo not drawn)	-19.7%	
CCN1CCN(Cc2cc(OC)c(OC)cc2[N+](=O)[O-])CC1	-23.6%	
C=C1C(O)(c2ccccc2)C2CC[N+]1(C)CC2 (stereo not drawn)	8.66%	
Clc1ccc([C@@H]2C[C@H]3CC[C@@H]2N3)cn1	-20.5%	
C[C@@]12C(=O)OC(=O)[C@@]1(C)[C@H]1CC[C@@H]2O1	-6%	
C[C@@H]1C(=O)O[C@@H]2C[C@]34[C@H]5C[C@@H](C(C)(C)C)[C@@]36[C@@H](OC(=O)[C@@H]6O)O[C@@]4(C(=O)O5)[C@@]12O	-6.3% [at 25.6 µM]	
O=P(O)(O)c1ccccc1 (tested in a mixture with another compound)	7.14% [at 11.4 µM]	
C/C=C1\C[C@H](C)[C@@](O)(CO)C(=O)OCC2=CCN3CC[C@@H](OC1=O)[C@@H]23	-2.57% [at 25.6 µM]	
Cc1ccc(N2C(=O)/C(=C/c3ccc(CN(CCC#N)S(C)(=O)=O)o3)C(=O)NC2=S)cc1C	-25.3%	
CC(=NCc1ccco1)c1c(O)n(-c2ccccc2)c(=O)[nH]c1=O		22.4 µM (active)
CN1[C@@H](C[C@@H](O)c2ccccc2)CCC[C@@H]1C[C@H](O)c1ccccc1		5.01 µM (active)
COCC(=O)N1CCC2(CCCN(Cc3ccncc3)C2)CC1	-9.26%	
Clc1cccc(N2CCNCC2)c1		15.8 µM (active)
C[C@]1(O)CC[C@H]2[C@@H]3[C@@H](O)CC4=CC(=O)CC[C@@]4(C)[C@H]3CC[C@]21C	1.44% [at 2.29 µM]	
C=C(C)c1ccccc1 (tested in a mixture with another compound)	-19.6% [at 2.29 µM]	
O=[As](O)(O)c1ccc(N=Nc2ccc(O)cc2)cc1	-14.5% [at 11.4 µM]	
CC(C)C[C@H]1C(=O)N2CCC[C@@H]2[C@]2(O)O[C@](NC(=O)[C@H]3C=C4c5cccc6[nH]c(Br)c(c56)C[C@H]4N(C)C3)(C(C)C)C(=O)N12	-18%	
O=C(Oc1ccccc1)N1CCC2(CCCN(Cc3ccccc3)C2)CC1	-22.8%	

SMILES	activity, negative = inhibition	AC50
CC(=O)NBr	-8.01%	
C[N+](C)(C)CCCCCC[N+](C)(C)C		inactive
O[C@H](CN1CC1)[C@@H](O)CN1CC1	1.6% [at 11.4 µM]	
CCN1CCC2(CC1)NC(CO)(CO)CO2	2.62%	
CC(C)COC(=O)OCN1C(=O)CN(CCN2CC(=O)N(COC(=O)OCC(C)C)C(=O)C2)CC1=O	-4.86%	
c1cc(N2CCCC3(CCNCC3)C2)ccn1	-4.56%	
COc1ccc2[nH]cc(C3=CCNCC3)c2c1		0.251 µM (active)
NS(=O)(=O)c1cc([C@@]2(O)NC(=O)c3ccccc32)ccc1Cl	-4.19% [at 25.6 µM]	
CCOC(=O)c1c(NC(=O)C(c2ccccc2)c2ccccc2)sc2c1C1CCN2CC1	-3.75%	
COc1ccc2c(c1OC)CN1CCc3cc4c(cc3[C@H]1C2)OCO4		1.58 µM (active)
C[C@H](CCC(=O)O)[C@H]1CC[C@]2(C)[C@@H]3C(=O)C[C@H]4C(C)(C)[C@@H](O)CC[C@]4(C)[C@H]3C(=O)C[C@@]12C	-10.7% [at 11.4 µM]	
C[C@@]12CC[C@H](O)C[C@@H]1CC[C@H]1[C@@H]2C[C@@H](O)[C@]2(C)[C@@H](C3=CC(=O)OC3)CC[C@]12O	-3.8% [at 25.6 µM]	
Cc1c2cc[n+](CCN3CCCCC3)cc2c(C)c2c1[nH]c1ccc(O)cc12		2.51 µM (active)
C[C@@]12CC[C@H]3[C@@H](CC[C@@H]4C[C@H]5S[C@H]5C[C@]43C)[C@H]1CC[C@H]2O		0.0251 µM (active)
CN1CCc2cccc(Cl)c2CC1		inactive
O=C1c2cc([N+](=O)[O-])ccc2-c2ccc3c4ccc5c6c(ccc(c7ccc1c2c73)c64)C(=O)c1cc([N+](=O)[O-])ccc1-5		0.794 µM (active)
CC(C)(C)NC[C@H](O)c1cc(Cl)c(N)c(Cl)c1	-1.17% [at 25.6 µM]	
COC(=O)CN1CN(c2ccccc2)C2(CCN(Cc3ccc4ccccc4c3)CC2)C1=O	-20%	
CCCCc1nc2ccccc2c(=O)n1-c1ccc(Cl)cc1[N+](=O)[O-]	-25.1%	
CCn1c(O)c(C(c2ccccn2)c2c(O)n(CC)c(=S)[nH]c2=O)c(=O)[nH]c1=S	8.62%	
CC(C)CCn1c(N)c(C(=O)NCc2cccs2)c2nc3ccccc3nc21		2.24 µM (active)
CN1C(=O)C(=Cc2ccccc2Oc2ccc(Cl)c(F)c2)C(=O)N(C)C1=O		22.4 µM (active)
CCc1ccccc1NC(=S)NC1CC2CCC(C1)N2Cc1ccco1 (stereo not drawn)	6.19%	
CN1[C@@H]2CC[C@H]1CC(O[C@@H](c1ccccc1)c1ccc(Cl)cc1)C2 (stereo partly drawn)	-6.52%	

SMILES	activity, negative = inhibition	AC50
COc1cc2c(cc1OC)[C@@]13CCN4CC5=CCO[C@H](CC(=O)O)[C@@H]([C@H]1N2)[C@H]5C[C@H]43	-21.3% [at 11.4 µM]	
COc1ccc(NC(=O)N2CCCC3(CCN(C(=O)Oc4ccccc4)CC3)C2)cc1		12.6 µM (active)
CC(C)(O/N=C(\C(=O)N[C@@H]1C(=O)N2C(C(=O)[O-])=C(C[n+]3ccccc3)CS[C@@H]12)c1csc(N)n1)C(=O)O	-8.23% [at 25.6 µM]	
CN(C)[C@@H]1C(=O)C(C(N)=O)=C(O)[C@]2(O)C(=O)C3=C(O)c4c(O)cccc4[C@@](C)(O)[C@H]3[C@H](O)[C@@H]12	-18.3% [at 25.6 µM]	
COC(=O)Nc1nc2ccc(Sc3ccccc3)cc2[nH]1		0.794 µM (active)
CC(=O)OCC1=C(C(=O)[O-])N2C(=O)[C@@H](NC(=O)CCC[C@@H](N)C(=O)[O-])[C@@H]2SC1.[Zn+2]	-8.72%	
COC1(CS(=O)c2ccccc2)CCN(CCc2c[nH]c3ccc(F)cc23)CC1 (stereo not drawn)	-12.4%	
Nc1nc2[nH]c(=O)cnc2c(=O)[nH]1	2.71%	
O=C(Nc1cccc(F)c1)N1CC2(CCNCC2)C1	-5.1%	
N#CC(=C(/N)Sc1ccccc1N)/C(C#N)=C(/N)Sc1ccccc1N		31.6 µM (active)
c1ccc2c(c1)Sc1ccccc1N2C[C@H]1CN2CCC1CC2	-5.29% [at 11.4 µM]	
CC(C)CN1CCC2(CC1)CCN(S(C)(=O)=O)CC2	-17.4%	
N[C@@H](CP(=O)(O)O)C(=O)O	-12.6% [at 11.4 µM]	
CCCN(CCC)C1Cc2cc(OC)c(OC)cc2C1		inactive
CC(O)(CS(=O)(=O)c1cccc(C(F)(F)F)c1)C(=O)Nc1cccc(C(F)(F)F)c1 (stereo not drawn)		inactive
Cc1o[nH]c(=O)c1C[C@@H](N)C(=O)O		inactive
COc1ccc2c(c1OC)C(=O)O[C@H]2[C@H]1c2cc3c(cc2CCN1C)OCO3	-13.2% [at 25.6 µM]	
NC(N)=Nc1ccc2[nH]c3c(c2c1)C[C@]1(O)[C@@H]2Cc4ccc(O)c5c4[C@]1(CCN2CC1CC1)[C@H]3O5	9.9%	
O=C(O)C(C(=O)O)P(=S)(S)c1ccccc1 (stereo not drawn)	-13.3% [at 11.4 µM]	
NCCc1c[nH]c2ccc(O)cc12		2 µM (active)
COc1cc(-c2ccc(=O)[nH]n2)ccc1OC(F)F		2.51 µM (active)
CN1Cc2c(ccc3c2OCO3)[C@@H]2[C@@H](O)Cc3cc4c(cc3[C@@H]21)OCO4		2.51 µM (active)
O=C(CNS(=O)(=O)c1cccs1)N1CCC2(CC1)OCCO2	2.75%	
Oc1ccc([C@H](O)[C@@H]2CCCCN2)cc1O	-3.47% [at 11.4 µM]	

SMILES	activity, negative = inhibition	AC50
Clc1ccc(C2=CCC[C@H]3CC[C@@H]2N3)cn1		15.8 µM (active)
CNC(C)Cc1ccccc1Sc1ccc(O)cc1 (stereo not drawn)	-2.13%	
CN(C)C(=O)Oc1ccc[n+](C)c1	2.74%	
Cc1c2ccncc2c(C)c2c1[nH]c1ccccc12		0.02 µM (active)
C[C@H](Br)C(=O)N[C@H](CO)C(=O)O	-13.1% [at 11.4 µM]	
CP(=O)(O)C1=CCNCC1	5.68%	
CN1CCCC2(CCN(C(=O)c3csnn3)CC2)C1		inactive
O=C(O)Cc1cnc[nH]1		inactive
C[C@@H]1OC=C2[C@@H](O)[C@H]3O[C@H]3C(=O)[C@@]23[C@H]1[C@H]1C2=C([C@@H](O)[C@H]4O[C@@H]4C2=O)[C@@H]3O[C@@H]1C	2.27% [at 11.4 µM]	
Cc1c(C(=O)c2ccc3ccccc3c2)c2cccc3c2n1[C@H](CN1CCOCC1)CO3	-21.2%	
COc1ccc(C(=O)O[C@H]2CC[C@@]3(C)[C@H]4CC[C@H]5[C@]3(C[C@]3(O)[C@H]6CN7C[C@H](C)CC[C@H]7[C@](C)(O)[C@]6(O)[C@H](O)C[C@]53O)O[C@]24O)cc1OC	-20.9% [at 2.29 µM]	
COC(=O)C[C@](O)(CCCC(C)(C)O)C(=O)O[C@@H]1C(OC)=C[C@]23CCCN2CCc2cc4c(cc2[C@H]13)OCO4	-9.9%	
N#CCCN		inactive
CC(C)N[C@@H](C)Cc1ccc(I)cc1		10 µM (active)
C[C@@]12CC[C@H]3[C@@H](CCC4=C(O)C(=O)CC[C@]43C)[C@H]1CCC2=O		inactive
C[C@@H]1Cc2cc3c(cc2C(c2ccc(N)cc2)=NN1)OCO3		5.01 µM (active)
CCCC[N+]1(C)[C@@H]2CC(OC(=O)[C@@H](CO)c3ccccc3)C[C@H]1[C@H]1O[C@H]12 (stereo partly drawn)	1.42%	
N[C@H]1C[C@H]1c1ccccc1		5.01 µM (active)
C=C1[C@@H]2C[C@@]3([C@H]1O)[C@H]1C[C@@H]4[C@@]5(C)CC[C@H](O)[C@]4([C@H]1N(CC)C5)[C@H]3C[C@H]2O	-12.3% [at 25.6 µM]	
Cn1c(O)c(C(=N)COc2ccccc2)c(=O)n(C)c1=O		6.31 µM (active)
CN1CC[C@@]2(CCCN(C(=O)c3csnn3)C2)C1	7.43%	
